Assay outcomes: PubChem, National Center for Advancing Translational Sciences (NCATS)
Most compounds without a hit are left out; they make up all but 3.6% or so of the library.
CRE Fsk mod = Cell signaling CRE-BLA (Fsk stim); CHO CRE-bla reporter (cAMP response element driving beta-lactamase), forskolin EC10, beta-lactamase ratio; Potency, µM (titrated, usually from 38.2 µM), without a hit: top-dose activity change, negative = inhibition, actives largely listed as activators; 2.5% of 71,000 active; AID 662, 2007; active means well fitted activation curve with a large enough effect in the signal ratio, with a control signal flat, not every such curve was filed as active; inconclusive means small, poorly fitted or top-dose-only effect, or effect the other way, or a change in a side signal; the % refers to the signal ratio; further: % of control where 0% means no effect
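Cells were plated overnight at 37 °C, exposed to compound titrations plus EC10 NKH 477 for 3 h, then given CCF4 dye for 2 h at room temperature. Blue/green (460/530 nm) ratio was converted to %Activity and AC50 values calculated.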
Tau fil binding = qHTS Assay for Tau Filament Binding | Microtubule-associated protein tau (Homo sapiens), P10636 | recombinant tau filaments, thioflavin S fluorescence, 15 h; filaments grown with octadecylsulfate alongside compound | Potency, µM (top dose mostly 57.1 µM), for inactives: top-dose activity change, negative = inhibition | 2% of 71,000 active | AID 596, 2007;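 further: on the % scale 0 is the no-effect control and ±100 the full control effect; actives lower thioflavin S fluorescence by blocking filaments or displacing dye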
Target sequence (P10636 whole entry, looked up): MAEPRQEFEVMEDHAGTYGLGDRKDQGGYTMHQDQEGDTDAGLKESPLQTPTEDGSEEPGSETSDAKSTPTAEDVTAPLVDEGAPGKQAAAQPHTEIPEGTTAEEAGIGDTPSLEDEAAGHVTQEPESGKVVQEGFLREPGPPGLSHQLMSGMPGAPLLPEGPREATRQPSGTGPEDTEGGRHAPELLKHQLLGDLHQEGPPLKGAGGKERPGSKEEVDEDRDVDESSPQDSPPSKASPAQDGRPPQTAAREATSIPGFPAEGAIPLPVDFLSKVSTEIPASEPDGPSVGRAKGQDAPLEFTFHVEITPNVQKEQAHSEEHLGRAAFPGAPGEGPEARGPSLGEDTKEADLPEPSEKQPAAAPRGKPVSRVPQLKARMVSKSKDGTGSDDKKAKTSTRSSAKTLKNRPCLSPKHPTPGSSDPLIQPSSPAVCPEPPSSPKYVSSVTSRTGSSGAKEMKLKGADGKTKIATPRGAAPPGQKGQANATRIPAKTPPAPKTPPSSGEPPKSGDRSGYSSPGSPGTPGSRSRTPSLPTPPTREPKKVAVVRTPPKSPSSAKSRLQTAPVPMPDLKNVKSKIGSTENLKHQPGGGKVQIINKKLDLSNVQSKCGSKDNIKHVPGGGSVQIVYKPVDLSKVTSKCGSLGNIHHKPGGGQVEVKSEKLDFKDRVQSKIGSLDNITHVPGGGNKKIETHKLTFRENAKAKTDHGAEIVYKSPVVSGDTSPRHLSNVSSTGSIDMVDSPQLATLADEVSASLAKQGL
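ThS-based fibril read: tau 1 uM final, inducer ODS 30 uM final, 37 C for 15 h, ex 450/em 510 nm.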
Hsp90 Hop PPI = qHTS Assay for Disrupters of an Hsp90 Co-Chaperone Interaction; Hsp90 C-terminal peptide / TPR2A (Hop) interaction, human; AlphaScreen TPR2A-His6 binding biotin-Hsp90 C-terminal peptide; Potency, µM (highest dose often 57 µM), without a hit: at the highest dose activity change, negative = inhibition; 0.44% of 71,000 active; AID 595, 2007; active means well fitted curve in either direction with a large enough effect; inconclusive means small, poorly fitted or top-dose-only effect, or another doubt; further: on the % scale 0 is the no-effect control and ±100 the full control effect
15-hLO inh = qHTS Assay for Inhibitors of 15-hLO (15-human lipoxygenase); Polyunsaturated fatty acid lipoxygenase ALOX15 (Homo sapiens), P16050; purified 15hLO-1, xylenol orange hydroperoxide absorbance; Potency, µM (series often up to 57.1 µM), for the others: at the highest dose activity change, negative = inhibition, usual class: inhibitors; 1.4% of 74,000 active; AID 887, 2007; further: on the % scale 0 is the no-effect control and ±100 the full control effect; nearly all actives have a fitted effect of over 55% in size
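Hydroperoxide formed from arachidonic acid (50 uM) by purified human 15hLO-1 (40 nM) oxidizes ferrous iron, and the ferric-xylenol orange complex is read at 573 versus 405 nm. Compounds were preincubated 15 min; reaction ran 6 min at room temperature.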
IkB signaling = IkB Signaling; ABC-DLBCL IkBa-CBG/CBR dual luciferase ratio, 4 h; response scale: scaled: untreated 0%, proteasome inhibitor 100%; AID 445, 2006; Potency, µM (series often up to 57.1 µM), for inactives: at the top dose IkBa stabilization activation; 0.04% of 110,000 active; active means well fitted curve in the direction sought with a large enough effect in the signal ratio, not every such curve was filed as active; inconclusive means small, poorly fitted or top-dose-only effect, or a change in a side signal; the % refers to the signal ratio;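 further: the direction sought is a rising ratio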
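In this assay, an IκBα–CBG68 fusion accumulates when IKK-driven degradation is blocked; native CBR normalizes for cell number. OCI-Ly3 cells were treated 4 h with compound and doxycycline, then green and red light read after Chroma-Glo addition.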
Starred values were filed as active, the others as inactive; i = inactive; u = inconclusive; x = no result given; [ ] = dose if it differs, or a comment. Unless noted, the call rests on the fitted dose curve; in most records, active means well fitted curve in the direction sought with a large enough effect; inconclusive means small, poorly fitted or top-dose-only effect, or another doubt; inactive means no such curve, though single readings can be large; an effect the other way counts as inactive or inconclusive. Potency means the concentration at half of the fitted maximal effect.

SMILES | CRE Fsk mod | Tau fil binding | Hsp90 Hop PPI | 15-hLO inh | IkB signaling
COc1cccc(CNC(=O)c2cc3cc(C)ccc3n2C)c1 | x | x | x | x | -1.5%
Cc1ccc2c(c1)c1c(n2CC(O)Cn2c(C)nc3ccccc32)C(=O)CCC1 (stereo unspecified) | 12.7% | 306.1% | -3.2%[2.3 µM] | -2.4% | -4.1%
CCCCn1c(=NC(=O)c2ccco2)c(C(=O)OCC)cc2c(=O)n3ccccc3nc21 | u | 7.94µM* | -7.5% | -17.7% | u
CCc1c(C)sc(NC(=O)c2cccs2)c1C(=O)OC(C)C | u | 10.5% | 25.1µM* | -0.6% | -0.4%
COc1ccc(NC(=O)c2nnn(CC(=O)Nc3cc(C)cc(C)c3)c2N)c(OC)c1 | x | x | x | x | -0.8%
CCOC(=O)c1c(C)oc2c1c(C(c1ccncc1)N1CCOCC1)c(O)c1ccccc12 (stereo unspecified) | 10.7% | 12.6µM* | -19.6% | u | u
COc1ccccc1-c1nc(C#N)c(N2CCN(Cc3ccccc3)CC2)o1 | 12.6µM* | 22.7% | u | -10.2% | u
CCN1C(=O)c2cccc3c(NC(=O)c4ccc5c(c4)OCCO5)ccc1c23 | 2.51µM* | 279.5% | -1.9% | 3.5% | -1.2%
CN(C)c1ccc(-c2nc(NCc3cccnc3)c3ccccc3n2)cc1 | u | i | -9.2% | 20µM* | -1.8%[11.4 µM]
O=C(NCc1ccco1)c1ccc2nc3sc4c(c3c(=O)n2c1)CCCC4 | u | -9.9% | -3.2% | 31.6µM* | 20.0%
CCc1ccc2c(-c3cccc(Cl)c3)nc(=O)n(CC)c2n1 | 0.794µM* | 31.6µM* | -6.9% | -4.1%[25.6 µM] | 0.4%
O=C(c1ccco1)N1CCN(C(=O)c2cc(-c3ccncc3)nc3ccc(Br)cc23)CC1 | u | -19.2% | -6.3% | 5.4% | -0.4%
O=C(Nc1ccc(Br)c(Cl)c1)c1ccc(C(=O)Nc2ccc(Br)c(Cl)c2)cc1 | x | x | x | x | 4.8%
Cc1ccc(Cn2c(=S)[nH]c3ccc(N4CCOCC4)cc3c2=O)o1 | u | 14.1% | u | 15.8µM* | u
CCCn1c(=O)c(C(=O)NCc2ccc(OC)c(OC)c2)c(O)c2ccccc21 | u | 3.9% | -0.5% | -7.7% | u
CCOc1ccccc1NC(=O)c1c(NCc2cccs2)sc2c1CCCCC2 | x | x | x | x | -1.0%
c1ccc(Cc2nn3c(COc4ccccc4)nnc3s2)cc1 | -4.3% | -18.4% | -2.8% | -7.7% | 2.9%
CC(C)(C)OC(=O)N1CCC(c2c(C(=O)Nc3ccc4c(c3)OCCO4)cnn2-c2ccc(Cl)cc2)CC1 | x | x | x | x | 0.9%
CC(C)NCC(O)Cn1c2c(c3ccccc31)CCc1c-2cnn1-c1ccccc1 (stereo unspecified) | -9.0% | u | -15.2% | 12.6µM* | u
COc1ccc(-c2nc(C#N)c(NCCCN(C)C)o2)cc1OC | 5.8% | -8.7% | -4.1% | 14.6% | -0.6%
Cc1cccc(NC(=O)C(NS(=O)(=O)c2cccc3nsnc23)c2ccccc2)c1C (stereo unspecified) | x | x | x | x | -1.1%
c1ccc(-c2cccc(N3CCCC4(CCNCC4)C3)c2)cc1 | -8.1% | u | -13.3% | -21.2% | -2.4%[11.4 µM]
CCOC(=O)c1[nH]c2ccccc2c1NC(=O)c1cc(OC)c(OC)c(OC)c1 | 3.16µM* | -3.3% | 1.7% | -6.3% | 2.6%
Cc1nnc(NC(=O)C(C)Sc2nncn2C)s1 (stereo unspecified) | -14.3% | 10.1% | 2.3% | 6.4% | -1.6%
Cc1noc(C)c1-c1nccc(NCc2ccccc2)n1 | u | -12.3% | 3.6% | 15.8µM* | 2.1%[11.4 µM]
SMILES | CRE Fsk mod | Tau fil binding | Hsp90 Hop PPI | 15-hLO inh | IkB signaling
N#CC(=C1CCCC1)c1nc(-c2ccccc2O)cs1 | 2.9% | 12.6µM* | -12.7% | u | 0.0%
c1ccc(CCn2nnnc2C(c2cccnc2)N2CCN(c3ccccc3)CC2)cc1 (stereo unspecified) | -10.3% | -5.2% | -4.0% | -1.2% | 2.4%
Cn1nc(C(=O)NCc2cccnc2)c2ccccc2c1=O | u | -11.1% | -3.1% | 6.8% | 0.9%
COc1ccc(S(=O)(=O)NCCc2sc(-c3cccnc3)nc2C)c(F)c1 | x | x | x | x | 4.5%
N#CC1=C2SCN(c3ccccc3)CN2C(=O)CC1c1cccs1 (stereo unspecified) | -14.4% | -8.2% | -4.6% | 3.98µM* | 6.1%
CCN(CC)CCCNC(=O)Cn1nc(N2CCN(c3ccccc3OC)CC2)ccc1=O | x | x | x | x | -1.2%
CCOc1ccc(OCC)c(NS(=O)(=O)c2c(C(=O)N3CCCCCC3)c(C)n(C)c2C)c1 | x | x | x | x | -1.7%
Cn1c(C(=O)NCCCN2CCCC2=O)cc2c(=O)n3ccccc3nc21 | 5.01µM* | -23.6% | 0.2% | -10.6% | -2.3%
CSc1ccc(C2C(C#N)=C(N)Oc3c2ccc(=O)c2c(C)oc(C)c32)cc1 (stereo unspecified) | -16.4% | 50.2% | u | 15.8µM* | u
CSc1ccc(CCNC(=O)C(C)n2nc(C)c3sc4ccccc4c3c2=O)cc1 (stereo unspecified) | x | x | x | x | -3.3%
CCOC(=O)c1c(NC(=O)c2ccco2)sc2c1CCCCC2 | 10µM* | 98.2% | u | u | 9.6%
CCN(CC)c1nn2c(=O)c(C(=O)NCc3cccc(C)c3)cnc2s1 | x | x | x | x | -3.2%
Cn1c2ccc(F)cc2c2ncn(CCN3CCOCC3)c(=O)c21 | 10µM* | 9.4% | u | 11.2% | -2.1%
Cc1ccc(-c2nnc(N3CCOCC3)c3ccccc23)cc1S(=O)(=O)NCC1CCCO1 (stereo unspecified) | 3.16µM* | -8.4% | -1.9% | -3.9% | -1.0%
Cc1nc2cnc(N3CCNCC3)nc2n(Cc2cccs2)c1=O | 10µM* | -5.8% | -6.9% | 6.8% | -0.4%[11.4 µM]
COc1ccc(C2C(C(=O)Nc3cccnc3)=C(C)Nc3nc(SCc4ccccc4)nn32)cc1 (stereo unspecified) | x | x | x | x | -0.8%
O=C(CSc1nc(=O)n(CCN2CCOCC2)c2c1CCC2)Nc1cccc(Cl)c1 | x | x | x | x | -0.8%
CC1(C)Cc2ccccc2-c2nnc(SCC(=O)Nc3nc4ccccc4s3)n21 | 3.98µM* | 221.4% | u | u | 2.7%
CCCn1c2ccccc2c2nnc(SCC(=O)OC)nc21 | 2µM* | -17.5%[11.4 µM] | -4.1%[11 µM] | 2.6%[11.4 µM] | -0.3%
O=C(Nc1ccc(Br)cc1F)c1cc(S(=O)(=O)NCc2ccc(F)cc2)ccc1F | x | x | x | x | -1.2%
N#Cc1c(-c2cccs2)cc(-c2cccnc2)nc1N | 3.98µM* | 1.4% | 4.7% | -0.6% | 0.0%
Oc1c(/C=N/c2ncn[nH]2)ccc2ccccc12 | -14.1% | 12.6µM* | -6.0% | 0.5% | 3.4%
CCOc1ccccc1CNCCCSc1nnnn1C | x | x | x | x | -1.4%
COC(=O)c1ccc(N/C(C)=C/C(=O)c2ccc(C)o2)cc1 | -13.6% | -3.1% | -7.0% | -2.8% | -2.5%
CC(=O)OCC#CCSc1nnc(-c2cccc(Br)c2)o1 | x | x | x | x | 1.4%
CCCS(=O)(=O)c1c(S(=O)(=O)CCC)c2c(N)cccn2c1C(=O)c1ccc(F)cc1 | -13.5% | 394.1% | -26.8% | 10µM* | u
Fc1ccc(CNc2nc(-c3ccco3)cc(C(F)(F)F)n2)cc1 | -3.8% | u | u | 25.1µM* | u
O=C(Cn1ccc2cc(S(=O)(=O)N3CCCCC3)ccc21)NCCc1ccc(Cl)cc1 | x | x | x | x | 0.6%
